# Laboratory results: PubChem BioAssay (NCATS)
# Where “and” joins values, the source holds several entries; their conditions need not be identical. Equal entries are not always repeated. Values without a mark were called inactive. Results filed as inconclusive are left out. A call without a number means that no potency is given here. Calls of active or inactive are those of the source. Unless noted, calls come from the whole dose curve; as a rule, active = well fitted curve in the direction sought with a large enough effect; inconclusive = small, poorly fitted or top-dose-only effect, or another doubt; inactive = no such curve, though single readings can be large; an effect the other way counts as inactive or inconclusive.
# Key:
# [1] = Validation of Assay for Modulators of Lamin A Splicing (AID 1459; active = well fitted curve in the direction sought with a large enough effect in the signal ratio; the % refers to the signal ratio;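 note: cells exposed to compound for two days before reading; ratio rise marks activators and ratio drop marks inhibitors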)
# How it was run: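 S3 HeLa cells stably expressing a lamin A-EGFP splicing minigene and DsRed2 were seeded at 600 cells/well in Opti-MEM with 2% FBS, pin-dosed, and incubated 48 hrs at 37 °C, 5% CO2. Laser-scanning cytometry (488 nm) gave GFP/RFP total intensity ratio.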
# [2] = target: DNA repair nuclease/redox regulator APEX1 (Homo sapiens) (UniProt P27695); assay: qHTS Validation Assay for Inhibitors of the Human Apurinic/apyrimidinic Endonuclease 1 (APE1) (AID 1705; note: potency is the fitted concentration of half-maximal effect)
# How it was run: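 Human APE1 was preincubated with compound for 15 min at room temperature, then 50 nM (final) THF-abasic double-stranded DNA substrate bearing 5'-TAMRA and 3'-BHQ-2 was added. Incision-driven fluorescence rise (ex 525/em 598 nm) was read kinetically.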
# [3] = Counterscreen for APE1 Inhibitors: Fluorescent Dye Displacement Validation Assay (AID 1707); note: potency is the fitted concentration of half-maximal effect
# How it was run: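 Thiazole Orange displacement from dsDNA: 250 nM ThO with 50 nM TAMRA-labelled abasic-site (tetrahydrofuran) duplex in 50 mM Tris-HCl pH7.5, 50mM NaCl, 2 mM MgCl2, 0.01% Tween-20. Loss of endpoint fluorescence (ex 480 nm, em 540 nm) flags DNA binders.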
# [4] = qHTS for differential inhibitors of proliferation of Plasmodium falciparum line 3D7 (AID 1876); note: potency is the fitted concentration of half-maximal effect
# [5] = qHTS for differential inhibitors of proliferation of Plasmodium falciparum line D10 (AID 1877);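 note: parasites grown with compound for 72 h before DNA staining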; note: potency is the fitted concentration of half-maximal effect
# [6] = qHTS for differential inhibitors of proliferation of Plasmodium falciparum line Dd2 (AID 1882); conditions: Potency: Plasmodium falciparum Dd2 proliferation inhibition; note: nearly all actives have a fitted effect of over 65% in size; note: potency is the fitted concentration of half-maximal effect
# How it was run: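 Dd2-infected erythrocytes (0.3% parasitemia, 2.5% hematocrit final) incubated with compound 72 h at 37 C, 5% CO2; lysed with saponin/Triton buffer containing SYBR Green I, incubated overnight in the dark, then read by fluorescence (485/535 nm). Normalized to 0.29 uM artemisinin and DMSO.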
# [7] = target: Ferritin light chain (Equus caballus) (UniProt P02791); assay: qHTS Validation Assay for Identification of Novel General Anesthetics (AID 2323); note: series mostly up to about 77 µM
# How it was run: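 Competitive displacement of profluorescent 1-aminoanthracene (1-AMA, 50% saturated solution in PBS) from 10 uM horse-spleen apoferritin. Compounds incubated 10 min at room temperature; fluorescence read at 380 nm excitation/535 nm emission, normalized to free 1-AMA and complex, fitted with four-parameter Hill equation.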
# [8] = target: ATP-dependent DNA helicase Q1 (Homo sapiens) (UniProt P46063); assay: qHTS Validation Assay for Inhibitors of RecQ-Like Dna Helicase 1 (RECQ1) (AID 2353); note: potency is the fitted concentration of half-maximal effect
# How it was run: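 50 nM RECQ1T1 preincubated 15 min with compound in Tris pH 8.0 buffer with MgCl2, DTT, Tween-20 and 2.5 ug/ml poly(dI-dC); started with 200 nM TAMRA/BHQ-2 forked duplex and 2 mM ATP. Unwinding read as fluorescence (525/598 nm), two reads 2 h apart.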
# [9] = Validation screen for small molecules that induce DNA re-replication in MCF 10A normal breast cells (AID 463097); note: nearly all actives have a fitted effect of over 60% in size
# How it was run: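 Readout: Hoechst nuclear fluorescence intensity, 405 ex / 500-530 em, by scanning plate imager; re-replication scored as increase in nuclei with elevated DNA content. Cells exposed to compound 48 hr, 37 C, 5% CO2 beforehand.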
# [10] = Quantitative high throughput screen for delayed death inhibitors of the malarial parasite plastid, 96 hour incubation (AID 488745); note: series mostly up to about 29 µM; nearly all actives have a fitted effect of over 70% in size
# How it was run: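 Luciferase-expressing P. falciparum in erythrocytes (2% hematocrit, 0.1% parasitemia) incubated with compound for 96 h at 37 C, 5% CO2, in RPMI 1640 with 0.5% Albumax. Growth inhibition read as decreased luminescence.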
# [11] = target: M-phase phosphoprotein 8 (Homo sapiens) (UniProt Q99549); assay: qHTS Validation Assay for Inhibitors for MPP8 Chromodomain Interactions with Methylated Histone Tails (AID 488949);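 note: AlphaScreen signal from MPP8 chromodomain bound to biotinylated H3K9me3 peptide; top concentration of the series differs between compounds; nearly all actives have a fitted effect of over 55% in size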
# How it was run: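 MPP8 (50 nM) was preincubated with biotinylated H3(1-18)K9me3 peptide (50 nM) in PBS pH 7.4, 0.01% Tween-20 for 30 min at room temperature, then with compounds for 30 min; binding was detected by AlphaScreen.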
# [12] = target: Transient receptor potential cation channel subfamily V member 1 (Homo sapiens) (UniProt Q8NER1); assay: HTS Assay for Compounds that Act as Enhancers of the Vanilloid Receptor 1 (AID 488979)
# How it was run: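 TRPV1-expressing cells loaded with Fluo-8 calcium dye; compounds added and calcium influx read kinetically for 3 min (agonist phase), then capsaicin at EC20 added and read 2 min more for enhancement. Fluorescence ex 480/em 520 nm.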
# [13] = target: Thyrotropin receptor (Homo sapiens) (UniProt P16473); assay: qHTS Assay for Antagonists of the Thyroid Stimulating Hormone Receptor (AID 488980); note: series mostly up to about 58 µM
# How it was run: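 HEK293 cells transfected with human TSHR, suspended in HEPES-buffered HBSS with 70 uM RO 20-1724, were treated with compounds plus TSH at EC80 (4 nM final). cAMP was measured by competitive HTRF (cryptate anti-cAMP antibody, cAMP-d2 acceptor).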
# [14] = target: Thyrotropin-releasing hormone receptor (Homo sapiens) (UniProt P34981); assay: qHTS for Small Molecule Agonists and Allosteric Enhancers of Human TRH Receptor: Validation Screen for Agonists (AID 493127;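 active = calcium activation more than 3 SD above the typical response in the agonist read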); conditions: TRH receptor agonist cell assay; at 2 µM; stronger effect = higher value
# How it was run: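 TRHR cells loaded with fluo-8 calcium dye; FDSS kinetic fluorescence (Ex 480/Em 530) read at 1 s/cycle after 23 nL compound addition. Agonist-mode calcium response recorded before the 10 nM TRH (EC20) addition.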
# [15] = target: Galactokinase (Homo sapiens) (UniProt P51570); assay: qHTS Validation Assay for Inhibitors of Human Galactokinase (GALK) (AID 493189)
# How it was run: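 GALK (5 nM) with 35 uM ATP and 100 uM galactose in HEPES pH8.0, MgCl2, NaCl, DTT, BSA; 1 h at room temperature. Residual ATP read by Kinase-Glo Plus luminescence after 10 min.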
# [16] = Validation screen for small molecules that induce DNA re-replication in SW480 colon adenocarcinoma cells (AID 504364)
# How it was run: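 SW480 cells (250/well) exposed 48 h at 37 C, 5% CO2, then Hoechst-stained 40 min. Nuclear DNA content imaged by fluorescence scanning (405 nm excitation, 500-530 nm emission); re-replication scored as increased nuclei with elevated intensity.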
# [17] = target: Voltage-gated inwardly rectifying potassium channel KCNH2 (Homo sapiens) (UniProt Q12809); assay: qHTS Assay for Small Molecule Inhibitors of the Human hERG Channel Activity (AID 588834);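 note: lower thallium flux fluorescence means stronger hERG block; nearly all actives have a fitted effect of over 50% in size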; note: potency is the fitted concentration of half-maximal effect
# How it was run: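 U2OS cells transduced with hERG via BacMam (MOI ~100), plated 2000/well, loaded with FluxOR thallium dye, compound ~10 min, then stimulation buffer; fluorescence decrease read kinetically; AC50 from Hill fits.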
# [18] = Quantitative high throughput screen for delayed death inhibitors of the malarial parasite plastid, 48 hour incubation (AID 488752); note: nearly all actives have a fitted effect of over 65% in size
# How it was run: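 Erythrocytes infected with firefly luciferase-expressing P. falciparum (2% hematocrit, 0.1% parasitemia) cultured with compound for 48 h at 37 C, 5% CO2, in RPMI 1640/0.5% Albumax. Growth inhibition read as loss of luminescence.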
# Chain of ATP-dependent DNA helicase Q1 (Homo sapiens) (P46063 whole entry, looked up): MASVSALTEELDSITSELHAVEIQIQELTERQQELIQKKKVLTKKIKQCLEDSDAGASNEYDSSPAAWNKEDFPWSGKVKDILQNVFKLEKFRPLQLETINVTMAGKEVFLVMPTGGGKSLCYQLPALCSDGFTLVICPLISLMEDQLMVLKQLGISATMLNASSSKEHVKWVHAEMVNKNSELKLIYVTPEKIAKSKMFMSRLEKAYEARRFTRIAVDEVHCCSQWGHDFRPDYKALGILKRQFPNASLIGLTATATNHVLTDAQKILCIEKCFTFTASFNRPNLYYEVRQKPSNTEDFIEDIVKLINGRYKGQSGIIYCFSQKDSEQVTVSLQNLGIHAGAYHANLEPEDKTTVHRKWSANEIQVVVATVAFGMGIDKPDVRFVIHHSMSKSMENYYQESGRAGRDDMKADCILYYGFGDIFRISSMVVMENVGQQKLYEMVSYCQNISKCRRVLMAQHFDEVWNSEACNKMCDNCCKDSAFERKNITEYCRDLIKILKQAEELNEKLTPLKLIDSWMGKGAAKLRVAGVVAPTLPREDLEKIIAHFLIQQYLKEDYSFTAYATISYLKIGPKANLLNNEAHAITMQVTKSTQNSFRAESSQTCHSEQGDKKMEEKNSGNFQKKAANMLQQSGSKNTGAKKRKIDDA
# Chain of Ferritin light chain (Equus caballus) (P02791 2-175 limits assumed): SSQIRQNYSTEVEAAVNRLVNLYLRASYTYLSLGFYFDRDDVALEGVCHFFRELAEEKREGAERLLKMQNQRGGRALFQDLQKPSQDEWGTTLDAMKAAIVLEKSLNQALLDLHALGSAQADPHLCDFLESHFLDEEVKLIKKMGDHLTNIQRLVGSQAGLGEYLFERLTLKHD
# Chain of Thyrotropin-releasing hormone receptor (Homo sapiens) (P34981 whole entry, looked up): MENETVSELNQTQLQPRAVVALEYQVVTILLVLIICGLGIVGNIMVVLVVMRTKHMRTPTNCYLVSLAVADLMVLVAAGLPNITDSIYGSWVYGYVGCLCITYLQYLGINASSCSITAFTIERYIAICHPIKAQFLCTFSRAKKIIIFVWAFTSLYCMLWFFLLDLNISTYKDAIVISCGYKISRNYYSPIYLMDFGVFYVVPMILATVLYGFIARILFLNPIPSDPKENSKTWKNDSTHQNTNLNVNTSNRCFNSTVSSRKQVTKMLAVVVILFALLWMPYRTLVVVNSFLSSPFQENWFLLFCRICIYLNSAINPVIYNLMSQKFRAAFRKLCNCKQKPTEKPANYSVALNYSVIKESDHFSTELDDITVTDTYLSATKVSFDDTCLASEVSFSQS
# Chain of Thyrotropin receptor (Homo sapiens) (P16473 whole entry, looked up): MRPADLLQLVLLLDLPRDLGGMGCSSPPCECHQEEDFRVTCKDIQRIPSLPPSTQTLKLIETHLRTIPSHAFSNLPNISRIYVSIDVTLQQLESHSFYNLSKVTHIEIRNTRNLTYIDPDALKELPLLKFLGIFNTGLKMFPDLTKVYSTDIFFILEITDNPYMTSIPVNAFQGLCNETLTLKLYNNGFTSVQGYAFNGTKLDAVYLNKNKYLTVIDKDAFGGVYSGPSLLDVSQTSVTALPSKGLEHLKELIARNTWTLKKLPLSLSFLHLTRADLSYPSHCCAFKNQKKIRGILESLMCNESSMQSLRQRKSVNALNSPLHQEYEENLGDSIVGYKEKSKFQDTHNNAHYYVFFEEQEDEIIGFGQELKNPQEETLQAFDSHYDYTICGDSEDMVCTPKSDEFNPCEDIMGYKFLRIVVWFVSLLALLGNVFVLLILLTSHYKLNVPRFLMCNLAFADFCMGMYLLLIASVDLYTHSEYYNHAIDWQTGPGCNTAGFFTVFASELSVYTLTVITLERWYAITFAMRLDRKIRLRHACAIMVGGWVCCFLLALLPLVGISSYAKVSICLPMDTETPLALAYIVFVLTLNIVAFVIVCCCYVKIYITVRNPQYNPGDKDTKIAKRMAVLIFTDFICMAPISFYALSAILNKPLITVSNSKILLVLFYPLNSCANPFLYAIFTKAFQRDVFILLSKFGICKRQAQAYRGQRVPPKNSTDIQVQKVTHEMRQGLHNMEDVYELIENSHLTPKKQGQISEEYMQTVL
# Chain of Galactokinase (Homo sapiens) (P51570 whole entry, looked up): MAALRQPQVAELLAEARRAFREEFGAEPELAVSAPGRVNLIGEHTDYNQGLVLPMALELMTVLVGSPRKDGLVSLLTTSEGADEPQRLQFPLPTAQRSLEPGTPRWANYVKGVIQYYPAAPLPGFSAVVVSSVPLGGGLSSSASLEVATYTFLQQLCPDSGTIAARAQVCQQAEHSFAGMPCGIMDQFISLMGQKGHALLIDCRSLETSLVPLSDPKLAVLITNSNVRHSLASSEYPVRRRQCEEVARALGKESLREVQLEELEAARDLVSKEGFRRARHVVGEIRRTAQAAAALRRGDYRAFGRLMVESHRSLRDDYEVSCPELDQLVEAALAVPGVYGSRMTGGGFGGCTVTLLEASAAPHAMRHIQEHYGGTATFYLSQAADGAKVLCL
# Chain of M-phase phosphoprotein 8 (Homo sapiens) (Q99549 whole entry, looked up): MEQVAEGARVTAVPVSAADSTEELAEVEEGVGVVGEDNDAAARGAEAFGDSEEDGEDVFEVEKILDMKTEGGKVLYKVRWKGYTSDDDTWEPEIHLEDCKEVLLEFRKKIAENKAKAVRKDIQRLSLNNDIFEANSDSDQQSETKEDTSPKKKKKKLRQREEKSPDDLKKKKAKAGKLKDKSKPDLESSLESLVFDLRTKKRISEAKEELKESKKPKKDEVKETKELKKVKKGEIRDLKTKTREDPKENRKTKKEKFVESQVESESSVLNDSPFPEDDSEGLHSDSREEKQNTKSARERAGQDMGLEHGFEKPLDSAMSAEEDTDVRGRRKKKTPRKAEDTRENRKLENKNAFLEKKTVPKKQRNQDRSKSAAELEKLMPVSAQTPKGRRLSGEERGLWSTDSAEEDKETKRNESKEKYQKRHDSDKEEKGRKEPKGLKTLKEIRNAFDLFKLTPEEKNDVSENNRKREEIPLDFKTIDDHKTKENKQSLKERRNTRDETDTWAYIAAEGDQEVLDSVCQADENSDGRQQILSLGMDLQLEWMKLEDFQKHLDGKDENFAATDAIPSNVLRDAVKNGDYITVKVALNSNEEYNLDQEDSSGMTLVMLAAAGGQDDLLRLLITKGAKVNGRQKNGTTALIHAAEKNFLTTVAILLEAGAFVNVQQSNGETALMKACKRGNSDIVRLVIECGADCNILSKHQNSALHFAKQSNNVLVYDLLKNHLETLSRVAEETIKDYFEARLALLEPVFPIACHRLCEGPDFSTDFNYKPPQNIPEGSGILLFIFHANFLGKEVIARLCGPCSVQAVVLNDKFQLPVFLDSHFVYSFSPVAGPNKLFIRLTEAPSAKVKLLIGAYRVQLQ
# Chain of DNA repair nuclease/redox regulator APEX1 (Homo sapiens) (P27695 whole entry, looked up): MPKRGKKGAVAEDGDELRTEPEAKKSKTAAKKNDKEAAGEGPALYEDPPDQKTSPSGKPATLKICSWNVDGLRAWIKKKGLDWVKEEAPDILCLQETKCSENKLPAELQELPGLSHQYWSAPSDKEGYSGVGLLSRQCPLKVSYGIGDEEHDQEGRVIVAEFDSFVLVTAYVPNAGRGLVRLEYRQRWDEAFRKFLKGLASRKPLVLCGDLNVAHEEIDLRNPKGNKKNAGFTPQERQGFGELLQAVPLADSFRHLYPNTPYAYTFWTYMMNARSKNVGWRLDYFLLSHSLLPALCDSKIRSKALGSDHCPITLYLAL
# Chain of Voltage-gated inwardly rectifying potassium channel KCNH2 (Homo sapiens) (Q12809 whole entry, looked up): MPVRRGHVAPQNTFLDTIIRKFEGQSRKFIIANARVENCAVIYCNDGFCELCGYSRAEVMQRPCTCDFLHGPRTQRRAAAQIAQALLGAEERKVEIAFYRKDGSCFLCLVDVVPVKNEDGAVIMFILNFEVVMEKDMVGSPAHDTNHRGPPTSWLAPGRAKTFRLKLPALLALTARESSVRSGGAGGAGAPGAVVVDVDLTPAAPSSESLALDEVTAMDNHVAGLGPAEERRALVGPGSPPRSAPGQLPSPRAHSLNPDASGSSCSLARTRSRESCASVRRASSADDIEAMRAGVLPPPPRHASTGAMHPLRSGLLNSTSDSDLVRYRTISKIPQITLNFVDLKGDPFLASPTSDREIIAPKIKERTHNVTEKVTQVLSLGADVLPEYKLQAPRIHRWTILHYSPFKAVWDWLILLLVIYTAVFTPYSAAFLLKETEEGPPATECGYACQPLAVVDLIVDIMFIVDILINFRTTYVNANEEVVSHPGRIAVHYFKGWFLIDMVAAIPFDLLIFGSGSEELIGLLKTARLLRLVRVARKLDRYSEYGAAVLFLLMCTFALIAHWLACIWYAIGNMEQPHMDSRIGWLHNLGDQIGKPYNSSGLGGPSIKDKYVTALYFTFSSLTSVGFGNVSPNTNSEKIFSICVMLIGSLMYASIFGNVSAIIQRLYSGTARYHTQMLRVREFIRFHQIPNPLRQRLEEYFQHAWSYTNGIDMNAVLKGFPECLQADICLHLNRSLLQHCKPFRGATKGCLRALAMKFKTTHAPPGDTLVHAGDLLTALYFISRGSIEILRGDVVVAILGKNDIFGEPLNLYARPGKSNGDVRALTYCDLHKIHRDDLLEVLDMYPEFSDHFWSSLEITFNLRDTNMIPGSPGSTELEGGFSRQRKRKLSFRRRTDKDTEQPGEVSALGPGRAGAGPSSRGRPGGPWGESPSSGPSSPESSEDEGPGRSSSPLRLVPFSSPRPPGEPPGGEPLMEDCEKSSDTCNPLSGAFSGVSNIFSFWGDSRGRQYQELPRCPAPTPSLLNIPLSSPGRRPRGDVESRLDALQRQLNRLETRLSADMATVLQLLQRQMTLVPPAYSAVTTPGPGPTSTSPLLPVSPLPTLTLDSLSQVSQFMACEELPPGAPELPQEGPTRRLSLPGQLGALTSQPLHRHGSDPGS
SMILES,outcome [1],Potency [2],Potency [3],Potency [4],Potency [5],Potency [6],outcome [7],Potency [8],outcome [9],Potency [10],Potency [11],outcome [12],outcome [13],activation [14] [%],outcome [15],outcome [16],Potency [17],Potency [18]
C[C@H](Cc1ccccc1)Nc1ncnc2c1ncn2[C@@H]1O[C@H](CO)[C@H](O)[C@H]1O,inactive,inactive,inactive,inactive,inactive,inactive,inactive,inactive,inactive,inactive,inactive,inactive,inactive,-2.69,inactive,inactive,inactive,
CC(C)(C)[C@]1(O)CCN2CC3c4ccccc4CCc4cccc(c43)[C@@H]2C1 (stereo partly specified),inactive,inactive,inactive,6.31 µM (active) and 3.55 µM (active),12.6 µM (active) and 11.2 µM (active),7.08 µM (active) and 14.1 µM (active),,inactive,,,inactive,,inactive,,inactive,inactive,2 µM (active),
N.N.N.N.N.N.N.N.N.N.N.N.N.N.O.O.[Cl-].[Cl-].[Cl-].[Cl-].[Cl-].[Cl-].[Ru].[Ru].[Ru],inactive,35.5 µM (active),20 µM (active),,,,,4.47 µM (active),inactive,inactive,,inactive,,1.06,inactive,inactive,inactive,inactive
CCCCCCCCCCCCCCC/C=C/[C@@H](O)[C@H](NC(=O)CCCCCCCCCCCCC)OC (tested in a mixture with another compound),inactive,inactive,inactive,inactive,inactive,inactive,inactive,inactive,inactive,inactive,inactive,inactive,inactive,1.19,inactive,inactive,inactive,inactive
OC[C@H]1O[C@@H](n2cnc3c(Nc4ccccc4)ncnc32)[C@H](O)[C@H]1O,inactive,inactive,inactive,inactive,inactive,inactive,inactive,inactive,inactive,,inactive,inactive,inactive,0.188,inactive,inactive,inactive,inactive
CNc1ncnc2c1ncn2[C@@H]1O[C@H](CO)[C@H](O)[C@H]1O,inactive,inactive,inactive,inactive,inactive,inactive,inactive,inactive,,,inactive,inactive,inactive,1.06,inactive,inactive,inactive,
